The assay addresses T1, CRBN, Q96SW2.
T1 chain: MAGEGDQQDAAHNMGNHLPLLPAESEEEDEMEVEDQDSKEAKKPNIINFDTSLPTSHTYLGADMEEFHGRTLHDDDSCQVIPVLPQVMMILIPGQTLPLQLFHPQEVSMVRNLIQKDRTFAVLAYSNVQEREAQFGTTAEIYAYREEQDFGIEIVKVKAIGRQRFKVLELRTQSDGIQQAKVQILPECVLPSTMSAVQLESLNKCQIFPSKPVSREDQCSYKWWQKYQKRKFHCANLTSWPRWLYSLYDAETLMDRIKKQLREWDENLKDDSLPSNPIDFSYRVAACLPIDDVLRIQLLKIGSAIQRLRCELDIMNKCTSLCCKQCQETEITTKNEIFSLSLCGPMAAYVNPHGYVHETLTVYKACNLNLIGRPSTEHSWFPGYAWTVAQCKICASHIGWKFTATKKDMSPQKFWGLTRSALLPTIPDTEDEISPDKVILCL
The assay is described as follows: log2 fold change of degron read counts, EGFP-low vs EGFP+ sorted cells (limma voom), compound-induced degradation; higher = more compound-induced degradation of the degron-EGFP fusion; degrons are variants of IKZF1/3 zinc finger 2; compound dose not given here. The settings on record: Jurkat, 18 h.

Where [1] appears, read: compound: compound 19 (5-tert-butyl-thalidomide).
Setting [2] is: compound: compound 22 (5-morpholino-thalidomide).
[3] abbreviates: compound: compound 33 (diphenyl IMiD analogue).

We go through 28 sequences from the supplement of paper PMC12645437, “Orthogonal IMiD-Degron Pairs Induce Selective Protein Degradation in Cells” (ACS Chemical Biology, 2025).

In all, about 8,300 sequences were measured (“log2 fold change of degron read counts, EGFP-low vs EGFP+ sorted cells (limma voom), compound-induced degradation”: median about -1.1, highest 2% from about 3.2 on). What follows is part of a selection rich in the highest values, with near analogues and random picks from the rest.
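Also: pooled lentiviral library of zinc finger degron-EGFP fusions in mCherry-positive Jurkat cells, FACS-sorted after compound exposure, with degron abundance counted by next-generation sequencing.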

With FSCDVCGAIFTQKGNLLRHIKL [46F_47S_49D_50V_52G_53A_54I_55F_67L_, Q9UKT9], the “log2 fold change of degron read counts” value reads like this: under setting [1], -0.277; under setting [2], -1.23; under setting [3], -0.103; (compound: thalidomide) -1.43.
As to FCCEICGREFTQKGNLLRHIKL [46F_47C_49E_50I_52G_53R_54E_55F_67L_, Q9UKT9], the “log2 fold change of degron read counts” value is, setting by setting: under setting [1], -2.44; under setting [2], -2.4; under setting [3], -1.78; (compound: thalidomide) -1.56.
Taken in the same sequence, the figures for FNCPICGRDFTQKGNLLRHIKL [46F_47N_49P_50I_52G_53R_54D_55F_67L_, Q9UKT9] were -1.89, -1.85, -1.07 and -1.09.
For FSCSVCGHQFTQKGNLLRHIKL [46F_47S_49S_50V_52G_53H_54Q_55F_67L_, Q9UKT9], in that order: -2.44, -3.11, -2.86 and -2.7.
Take LCCEICGFECTQKGNLLRHIKL [46L_47C_49E_50I_52G_53F_54E_55C_67L_, Q9UKT9]: the “log2 fold change of degron read counts” value under setting [1] is -0.329, the “log2 fold change of degron read counts” value under setting [2] is -0.269, the “log2 fold change of degron read counts” value under setting [3] is -0.566 and the “log2 fold change of degron read counts” value (compound: thalidomide) turned out to be 0.603.
Taken in the same sequence, the figures for FHCNQCGAKFTQKGNLLRHIKL [46F_47H_49N_50Q_52G_53A_54K_55F_67L_, Q9UKT9] were -1.43, -1.66, -2.35 and -1.73.
As to FLCDVCGAAFTQKGNLLRHIKL [46F_47L_49D_50V_52G_53A_54A_55F_67L_, Q9UKT9], the “log2 fold change of degron read counts” value under setting [1] was -0.47, the “log2 fold change of degron read counts” value under setting [2] is -1.3, the “log2 fold change of degron read counts” value under setting [3] was 0.2 and the “log2 fold change of degron read counts” value (compound: thalidomide) was -0.799.
For FFCEICGRCFTQKGNLLRHIKL [46F_47F_49E_50I_52G_53R_54C_55F_67L_, Q9UKT9], the “log2 fold change of degron read counts” value reads like this: under setting [1], 0.787; under setting [2], 0.568; under setting [3], 0.232; (compound: thalidomide) -0.767.
On to LSCPICGFACTQKGNLLRHIKL [46L_47S_49P_50I_52G_53F_54A_55C_67L_, Q9UKT9], for which the “log2 fold change of degron read counts” value is 2.81 under setting [1], 2.91 under setting [2], 2.59 under setting [3] and 2.54 (compound: thalidomide).
With LECPICGFACTQKGNLLRHIKL [46L_47E_49P_50I_52G_53F_54A_55C_67L_, Q9UKT9], the “log2 fold change of degron read counts” value was 1.75 under setting [1], -0.131 under setting [2], 2.17 under setting [3] and 3.17 (compound: thalidomide).
Regarding LRCPICGFACTQKGNLLRHIKL [46L_47R_49P_50I_52G_53F_54A_55C_67L_, Q9UKT9], the “log2 fold change of degron read counts” value runs as follows: under setting [1], 2.16; under setting [2], 2.14; under setting [3], 2.39; (compound: thalidomide) 2.57.
Taken in the same sequence, the figures for LDCPICGFACTQKGNLLRHIKL [46L_47D_49P_50I_52G_53F_54A_55C_67L_, Q9UKT9] were 0.373, -0.371, 0.648 and 1.61.
For LACPICGFACTQKGNLLRHIKL [46L_47A_49P_50I_52G_53F_54A_55C_67L_, Q9UKT9], in that order: 3.6, 2.95, 2.05 and 2.43.
As for LTCPICGFACTQKGNLLRHIKL [46L_47T_49P_50I_52G_53F_54A_55C_67L_, Q9UKT9], the “log2 fold change of degron read counts” value turned out to be 2.49 under setting [1], 3.12 under setting [2], 2.65 under setting [3] and 3.02 (compound: thalidomide).
With LKCPICGFACTQKGNLLRHIKL [46L_47K_49P_50I_52G_53F_54A_55C_67L_, Q9UKT9], the “log2 fold change of degron read counts” value under setting [1] amounted to 1.2, the “log2 fold change of degron read counts” value under setting [2] was -0.283, the “log2 fold change of degron read counts” value under setting [3] is -0.872 and the “log2 fold change of degron read counts” value (compound: thalidomide) is 1.19.
Regarding LFCPICGFACTQKGNLLRHIKL [46L_47F_49P_50I_52G_53F_54A_55C_67L_, Q9UKT9], the “log2 fold change of degron read counts” value stood at 3.05 under setting [1], 3.52 under setting [2], 2.44 under setting [3] and 1.94 (compound: thalidomide).
In the case of LCCPICGFACTQKGNLLRHIKL [46L_47C_49P_50I_52G_53F_54A_55C_67L_, Q9UKT9], the “log2 fold change of degron read counts” value was determined as 2.49 under setting [1], 2.68 under setting [2], 2.8 under setting [3] and 2.77 (compound: thalidomide).
For LNCPICGFACTQKGNLLRHIKL [46L_47N_49P_50I_52G_53F_54A_55C_67L_, Q9UKT9], in that order: 2.3, 1.32, 1.06 and 1.78.
As to LYCPICGFACTQKGNLLRHIKL [46L_47Y_49P_50I_52G_53F_54A_55C_67L_, Q9UKT9], the “log2 fold change of degron read counts” value runs as follows: under setting [1], 2.98; under setting [2], 3.33; under setting [3], 2.6; (compound: thalidomide) 1.77.
Regarding LVCPICGFACTQKGNLLRHIKL [46L_47V_49P_50I_52G_53F_54A_55C_67L_, Q9UKT9], the “log2 fold change of degron read counts” value by setting is: under setting [1], 1.96; under setting [2], 3.25; under setting [3], 2.26; (compound: thalidomide) 3.56.
For the sequence FKCNICGATFTQKGNLLRHIKL [46F_47K_49N_50I_52G_53A_54T_55F_67L_, Q9UKT9], the “log2 fold change of degron read counts” value under setting [1] is -2.19, the “log2 fold change of degron read counts” value under setting [2] is -2.52, the “log2 fold change of degron read counts” value under setting [3] is -3.31 and the “log2 fold change of degron read counts” value (compound: thalidomide) is -1.21.
As for FACDICGAGFTQKGNLLRHIKL [46F_47A_49D_50I_52G_53A_54G_55F_67L_, Q9UKT9], the “log2 fold change of degron read counts” value runs as follows: under setting [1], 2.54; under setting [2], 0.463; under setting [3], -0.84; (compound: thalidomide) -1.45.
As for FECPICGRFFTQKGNLLRHIKL [46F_47E_49P_50I_52G_53R_54F_55F_67L_, Q9UKT9], the “log2 fold change of degron read counts” value by setting is: under setting [1], -1.85; under setting [2], -1.84; under setting [3], -0.566; (compound: thalidomide) 0.632.
Consider FFCEICGHTFTQKGNLLRHIKL [46F_47F_49E_50I_52G_53H_54T_55F_67L_, Q9UKT9], for which the “log2 fold change of degron read counts” value under setting [1] is -2.85, the “log2 fold change of degron read counts” value under setting [2] is -2.26, the “log2 fold change of degron read counts” value under setting [3] was -2.37 and the “log2 fold change of degron read counts” value (compound: thalidomide) is -2.09.
On to FYCEQCGALFTQKGNLLRHIKL [46F_47Y_49E_50Q_52G_53A_54L_55F_67L_, Q9UKT9], for which the “log2 fold change of degron read counts” value is, setting by setting: under setting [1], -0.0809; under setting [2], 0.128; under setting [3], -0.131; (compound: thalidomide) -1.75.
For FYCPICGRAFTQKGNLLRHIKL [46F_47Y_49P_50I_52G_53R_54A_55F_67L_, Q9UKT9], the “log2 fold change of degron read counts” value is, setting by setting: under setting [1], -3.1; under setting [2], -2.69; under setting [3], -2.69; (compound: thalidomide) -3.4.
On to FHCPQCGATFTQKGNLLRHIKL [46F_47H_49P_50Q_52G_53A_54T_55F_67L_, Q9UKT9], for which the “log2 fold change of degron read counts” value was -1.34 under setting [1], -1.81 under setting [2], 0.0255 under setting [3] and -1.77 (compound: thalidomide).
Taken in the same sequence, the figures for FRCDVCGAEFTQKGNLLRHIKL [46F_47R_49D_50V_52G_53A_54E_55F_67L_, Q9UKT9] were -2.43, -1.82, 0.12 and -1.26.
